The target of this experiment is T1, Methionyl-tRNA synthetase, putative (Leishmania donovani (strain BPK282A1)) (UniProt E9BF75).
T1 sequence (whole entry): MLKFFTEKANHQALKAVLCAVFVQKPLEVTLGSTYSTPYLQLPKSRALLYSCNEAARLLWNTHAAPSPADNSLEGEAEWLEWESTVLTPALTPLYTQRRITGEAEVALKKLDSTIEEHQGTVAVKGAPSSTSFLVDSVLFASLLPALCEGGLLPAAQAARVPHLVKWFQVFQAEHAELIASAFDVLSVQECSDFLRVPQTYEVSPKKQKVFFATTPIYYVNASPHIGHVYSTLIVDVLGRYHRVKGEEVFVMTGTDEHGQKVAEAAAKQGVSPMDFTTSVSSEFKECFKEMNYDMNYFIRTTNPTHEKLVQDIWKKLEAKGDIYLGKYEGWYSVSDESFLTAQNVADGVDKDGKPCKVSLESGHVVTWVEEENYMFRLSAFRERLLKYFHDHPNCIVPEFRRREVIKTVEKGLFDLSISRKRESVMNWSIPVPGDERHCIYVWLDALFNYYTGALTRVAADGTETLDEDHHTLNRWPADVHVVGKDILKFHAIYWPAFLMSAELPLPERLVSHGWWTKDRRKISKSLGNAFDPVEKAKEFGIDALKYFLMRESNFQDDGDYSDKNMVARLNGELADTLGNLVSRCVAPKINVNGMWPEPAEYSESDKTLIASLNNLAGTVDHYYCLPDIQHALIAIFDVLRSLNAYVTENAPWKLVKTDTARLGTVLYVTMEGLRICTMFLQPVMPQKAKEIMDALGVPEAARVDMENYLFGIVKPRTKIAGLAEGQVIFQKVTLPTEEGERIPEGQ
Kind of experiment: Leishmania donovani Methionine tRNA synthetase (LdMetRS):v7. Dose response assay. The format is functional. Further details: conc 80 nM, time 150 minutes.

Drawing on ChEMBL document CHEMBL3988442, “University of Dundee, Small-Polar-MMV Screening Library” (2021), this text covers PXC50 for 29 compounds.

For the compound `COCCNc1nc(-c2cccnc2)nc2sc3c(c12)CCCC3`, the PXC50 by setting is: (MAX_EFFECT 11.84210526) less than 4; (MAX_EFFECT 12.5) less than 4.
As for `Cc1noc(CCNC(=O)c2ccc3ccc(N4CCN(S(C)(=O)=O)CC4)n3c2)n1`, the PXC50 amounted to 4.74 (BOTTOM 5.724020306, HILLSLOPE 2.592848239, MAX_EFFECT 58.13528336, TOP 58.43223286) and 4.91 (BOTTOM -1.848364429, HILLSLOPE 1.849781613, MAX_EFFECT 52.63157895, TOP 54.86189083).
As to `Cc1nc(NC(C(=O)O)C(C)C)c2c3c(sc2n1)CCC3` (stereo not drawn), the PXC50 was less than 4 (MAX_EFFECT 7.537688442) and less than 4 (MAX_EFFECT 7.616707617).
As for `O=c1cc(NCCCNCc2cc(C(F)(F)F)cs2)[nH]c2ccccc12`, the PXC50 reads like this: (BOTTOM -2.424501326, HILLSLOPE 1.220462925, MAX_EFFECT 102.3310023, TOP 102.5192077) 5.71; (BOTTOM -3.989177117, HILLSLOPE 1.235768434, MAX_EFFECT 100.0, TOP 101.1477832) 5.75.
Turning to `Cc1nc(N2CCc3ccccc3C2)c2c3c(sc2n1)CCC3`, the PXC50 is, setting by setting: (BOTTOM 1.539204696, HILLSLOPE 1.85727021, MAX_EFFECT 61.30653266, TOP 67.5568533) 4.58; (BOTTOM -2.995522408, HILLSLOPE 1.216214635, MAX_EFFECT 78.37837838, TOP 108.7860492) 4.36.
Compound `C[C@@H](Oc1cc(-n2cnc3cc(N)ccc32)sc1C(N)=O)c1ccccc1Cl` returned a PXC50 (MAX_EFFECT 24.18604651) of less than 4 and a PXC50 (MAX_EFFECT 25.87412587) of less than 4.
In the case of `CCc1cc2c(NCCCN(C)C)nc(C)nc2s1`, the PXC50 is, setting by setting: (MAX_EFFECT 11.55778894) less than 4; (MAX_EFFECT 12.03931204) less than 4.
Regarding `OB1OC(CN2CCOCC2)c2ccccc21` (stereo not drawn), the PXC50 is less than 4 (MAX_EFFECT 9.245283019) and less than 4 (MAX_EFFECT 9.589041096).
As to `COC(=O)c1sc2nc(C)nc(N(C)Cc3cc(C)on3)c2c1C`, the PXC50 was less than 4 (MAX_EFFECT 8.556149733) and less than 4 (MAX_EFFECT 12.02185792).
For `Cc1sc2nc(CCN)nc(N3CCN(S(C)(=O)=O)CC3)c2c1C`, the PXC50 (MAX_EFFECT 9.660574413) was less than 4 and the PXC50 (MAX_EFFECT 10.96605744) is less than 4.
For the compound `Nc1noc2ccc(-c3cnc4ccc(NCC5CC5)nn34)cc12`, the PXC50 is, setting by setting: (MAX_EFFECT 32.56997455) less than 4; (MAX_EFFECT 37.71929825) less than 4.
`COC(=O)c1sc2nc(C)nc(NCc3cccnc3)c2c1C`: the PXC50 is less than 4 (MAX_EFFECT 10.38251366) and less than 4 (MAX_EFFECT 11.22994652).
Turning to `Cc1nc(NCCO)c2c3c(sc2n1)CCC3`, the PXC50 (MAX_EFFECT 6.632653061) was less than 4 and the PXC50 (MAX_EFFECT 7.828282828) was less than 4.
Take `Cc1nc(NCCCS(N)(=O)=O)c2c(-c3cccs3)csc2n1`: the PXC50 (MAX_EFFECT 6.297229219) was less than 4 and the PXC50 (MAX_EFFECT 6.870229008) is less than 4.
With `CC(=O)N[C@H](COc1cccc(F)c1Oc1ccc(Cl)cc1)CC(C)C`, the PXC50 is less than 4 (MAX_EFFECT 3.105590062) and less than 4 (MAX_EFFECT 4.051172708).
Regarding `Cc1sc2nc(CN3CCOCC3)nc(NC3CCS(=O)(=O)C3)c2c1C` (stereo not drawn), the PXC50 is less than 4 (MAX_EFFECT 9.625668449) and less than 4 (MAX_EFFECT 10.38251366).
On to `Cc1cc2ccc(N3CCN(S(C)(=O)=O)CC3)n2cc1C(=O)NC1CCCC1`, for which the PXC50 is less than 4 (MAX_EFFECT 43.22916667) and less than 4 (MAX_EFFECT 44.29824561).
For `Cc1nc(NCc2noc(C3CCCO3)n2)c2ccsc2n1` (stereo not drawn), the PXC50 is, setting by setting: (MAX_EFFECT 9.660574413) less than 4; (MAX_EFFECT 12.53263708) less than 4.
In turn, `Cc1nc(N2CCC(NS(C)(=O)=O)CC2)c2c(-c3cccs3)csc2n1` displayed a PXC50 (MAX_EFFECT 36.61616162) of less than 4 and a PXC50 (MAX_EFFECT 37.24489796) of less than 4.
As for `COCCNC(=O)c1ccc2ccc(N3CCN(S(C)(=O)=O)CC3)n2c1`, the PXC50 is, setting by setting: (BOTTOM 1.198316498, HILLSLOPE 2.008751015, MAX_EFFECT 51.91956124, TOP 53.93938429) 4.75; (MAX_EFFECT 47.36842105) less than 4.
In the case of `CCOC(=O)N1CCN(c2nc(CCN)nc3sc(C)c(C)c23)CC1`, the PXC50 is, setting by setting: (BOTTOM 0.0282, HILLSLOPE 1.091908383, MAX_EFFECT 72.32375979, TOP 100.0) 4.33; (BOTTOM 1.098813228, HILLSLOPE 1.170601195, MAX_EFFECT 79.37336815, TOP 100.0) 4.4.
Compound `CCOCCCNc1nc(-c2ccc(C)cc2)cc(C(F)(F)F)n1` gave a PXC50 (MAX_EFFECT 5.102040816) of less than 4 and a PXC50 (MAX_EFFECT 5.808080808) of less than 4.
Regarding `Cc1cc2c(N3CCCC3)nc(-c3cccnc3)nc2s1`, the PXC50 was less than 4 (MAX_EFFECT 8.196721311) and less than 4 (MAX_EFFECT 10.16042781).
For `CCc1cc2c(NCCCN(C)C)nc(-c3ccccc3)nc2s1`, the PXC50 is, setting by setting: (MAX_EFFECT 10.07371007) less than 4; (MAX_EFFECT 10.55276382) less than 4.
`COC(=O)c1sc2nc(C)nc(N(C)Cc3cccnc3)c2c1C` returned a PXC50 (MAX_EFFECT 13.66120219) of less than 4 and a PXC50 (MAX_EFFECT 13.90374332) of less than 4.
In turn, `Nc1noc2ccc(-c3cnc4ccc(NCc5cccnc5)nn34)cc12` registered a PXC50 (MAX_EFFECT 15.26717557) of less than 4 and a PXC50 (MAX_EFFECT 15.78947368) of less than 4.
With `Cc1nc(N2CCC(C)CC2)c2ccsc2n1`, the PXC50 reads like this: (MAX_EFFECT 9.848484848) less than 4; (MAX_EFFECT 11.2244898) less than 4.
With `Cc1nc(N2CC[C@@H](O)C2)c2c3c(sc2n1)CCCC3`, the PXC50 is less than 4 (MAX_EFFECT 8.838383838) and less than 4 (MAX_EFFECT 10.20408163).
With `CS(=O)(=O)N1CCN(c2ccc3ccc(C(=O)NC4CCCC4)nn23)CC1`, the PXC50 is, setting by setting: (MAX_EFFECT 4.387568556) less than 4; (MAX_EFFECT 8.612440191) less than 4.
